Source: PubChem BioAssay (NMMLSC)
RGS16-Gao = modulators of RGS16 binding to Galphao, primary screen, biochemical, human proteins, multiplexed bead flow cytometry; bead-based flow cytometry RGS16-Galphao binding, fluorescence; actives lie on both sides; binding response (% of control), % at 10 µM; 220,000 tested, 0.38% active;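 further: Galphao activated by GDP with aluminum fluoride before binding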
Target sequence (O15492 whole entry, looked up): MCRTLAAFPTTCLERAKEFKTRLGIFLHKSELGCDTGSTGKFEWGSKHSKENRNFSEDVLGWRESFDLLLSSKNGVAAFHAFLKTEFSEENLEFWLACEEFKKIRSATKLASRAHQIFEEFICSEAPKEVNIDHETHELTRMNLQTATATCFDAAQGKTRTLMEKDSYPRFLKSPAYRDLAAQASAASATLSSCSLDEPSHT
Target sequence (P09471 whole entry, looked up): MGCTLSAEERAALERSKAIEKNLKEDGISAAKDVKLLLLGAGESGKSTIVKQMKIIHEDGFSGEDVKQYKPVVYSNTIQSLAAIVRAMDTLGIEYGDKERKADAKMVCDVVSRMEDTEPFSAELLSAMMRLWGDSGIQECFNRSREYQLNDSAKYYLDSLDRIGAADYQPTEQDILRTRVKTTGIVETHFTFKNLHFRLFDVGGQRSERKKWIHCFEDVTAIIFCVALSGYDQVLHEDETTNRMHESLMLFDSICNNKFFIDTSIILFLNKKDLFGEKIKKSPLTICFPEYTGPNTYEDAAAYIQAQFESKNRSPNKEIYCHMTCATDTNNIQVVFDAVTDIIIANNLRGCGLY
RGS8-Gao reg = RGS8-Galphao binding modulators, primary screen, biochemical, multiplexed bead flow cytometry. Guanine nucleotide-binding protein G(o) subunit alpha (Homo sapiens), P09471. actives lie on both sides. response (percent of control binding), % at 10 µM. 220,000 tested, 0.34% active; in the data active means response below about 60% or above about 140%; inactive means in between;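 further: Galphao activated as the GDP aluminium fluoride complex binding bead-coupled RGS8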
Target sequence (P09471 whole entry, looked up): as above
GSH fluor = compound fluorescence on glutathione beads, profiling panel, artefact control, biophysical, 488/530 nm, flow cytometry | GSH beads flow cytometry, compound fluorescence 488/530 nm; hits give high values | fluorescence (KMESF) at 10 µM | 190,000 tested, 0.25% active; in the data active means fluorescence above about 89;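 further: glutathione beads carrying GST-tagged Bcl family fusion proteins plus one bare bead set; values are compound well signal with DMSO vehicle wells as background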
RGS4-Gao reg = modulators of RGS4 binding to Galphao, primary screen, biochemical, multiplexed bead flow cytometry | Guanine nucleotide-binding protein G(o) subunit alpha (Homo sapiens), P09471 | actives lie on both sides | binding response (% of control), % at 10 µM | 220,000 tested, 0.33% active; in the data active means binding response below about 49% or above about 150%; inactive means in between;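 further: fluorescent Galphao activated with aluminum fluoride binding bead-coupled RGS4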
Avidin fluor = green autofluorescence of compounds with avidin beads – biophysical, 488/530 nm, flow cytometry, artefact control, profiling panel. compound fluorescence 488/530 nm; hits give high values. fluorescence (KMESF) at 10 µM. 220,000 tested, 0.38% active. AID 1775, 2009; in the data active means fluorescence above about 47
RGS7-Gao = RGS7-Galphao binding modulators, primary screen, biochemical, multiplexed bead flow cytometry; Guanine nucleotide-binding protein G(o) subunit alpha (Homo sapiens), P09471; actives lie on both sides; binding response (% of control), % at 10 µM; 220,000 tested, 0.35% active; in the data active means binding response below about 49% or above about 150%; inconclusive means no clear call, values can overlap the other calls; inactive means in between;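 further: fluorescent Galphao held in activated GDP-AlF4 state binding bead-coupled RGS7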
RGS4-Gao HTS = modulators of RGS–Galpha-o binding, primary screen, biochemical, multiplexed beads, flow cytometry, RGS4/7/8/16/19; 1,600 tested, 99% active; shares compounds with RGS16-Gao; RGS4–Galpha-o binding response, % at 10 µM; multiplexed bead flow cytometry;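 further: fluorescently labeled Galpha-o bound to GDP with aluminium fluoride binding biotinylated RGS beads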
Avidin counter = disruption of biotin probe capture by avidin, counter-screen for RGS protein interaction modulators, biochemical, flow cytometry, bead-based | 1,700 tested, under 10 active | streptavidin beads, fluorescein-biotin binding | shares compounds with RGS16-Gao | inhibition, % at 10 µM;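 active means inhibition above 50%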;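 further: median green fluorescence of gated singlet beads compared with DMSO control wells; 0% = DMSO wells and 100% = complete loss of bead fluorescence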
RGS8-Gao single = RGS8-Galphao binding modulators, confirmation, biochemical, multiplexed bead flow cytometry, single concentration. shares compounds with RGS16-Gao. bead-based flow cytometry RGS8-Galphao binding, fluorescence; actives lie on both sides. binding response (% of control), % at 10 µM. 1,700 tested, 3% active; in the data active means binding response below about 72% or above about 130%; inactive means in between;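 further: Galphao activated as GDP AlF4 complex before binding bead RGS8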
RGS7-Gao confirm = RGS7-Galphao binding modulators, confirmation, biochemical, multiplexed bead flow cytometry, single concentration; bead-based flow cytometry RGS7-Galphao binding; actives lie on both sides; AID 1837, 2009; response (percent of control binding), % at 10 µM; shares compounds with RGS16-Gao; 1,700 tested, 7.8% active; in the data active means response below about 75% or above about 130%; inactive means in between;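 further: fluorescent Galphao activated with GDP and aluminum fluoride binding bead-coupled RGS7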
RGS16-Gao single = modulators of RGS16-Galphao protein binding, confirmation, biochemical, single concentration, multiplexed bead flow cytometry. shares compounds with RGS16-Gao. bead-based flow cytometry; actives lie on both sides. response (% of control binding), % at 10 µM. 1,700 tested, 4% active. AID 1838, 2009; in the data active means response below about 74% or above about 130%; inactive means in between;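 further: Galphao activated as the GDP aluminium fluoride complex binding bead-coupled RGS16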
RGS4-Gao confirm = modulators of RGS4-Galphao protein binding, confirmation, biochemical, single concentration, multiplexed bead flow cytometry | 1,700 tested, 4% active | actives lie on both sides | binding response (% of control), % at 10 µM | shares compounds with RGS16-Gao | AID 1840, 2009; in the data active means binding response below about 74% or above about 130%; inactive means in between
RGS19-Gao single = regulators of RGS19-Galphao binding, confirmation, biochemical, single point, multiplexed bead flow cytometry. response (percent of control binding), % at 10 µM. bead-based flow cytometry RGS19-Galphao binding; actives lie on both sides. AID 1841, 2009. shares compounds with RGS16-Gao. 1,700 tested, 5% active; in the data active means response below about 50% or above about 160%; inactive means in between;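 further: 100% = no compound control and 0% = blank background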
Active calls of the source: *; i = inactive; ? = inconclusive; . = no result given; [ ] = remark or other dose. In the library only some 1.2% were active in any assay of this set; here they are far more common. Unless noted, how the calls were made is not given here.

SMILES	RGS16-Gao	RGS8-Gao reg	GSH fluor	RGS4-Gao reg	Avidin fluor	RGS7-Gao	RGS4-Gao HTS	Avidin counter	RGS8-Gao single	RGS7-Gao confirm	RGS16-Gao single	RGS4-Gao confirm	RGS19-Gao single
C=CCN(c1ccc(C(=O)Nc2ccc(C)c(C)c2)cc1)S(C)(=O)=O	100.2	101.4	9	102.4	13	99.3	.	.	.	.	.	.	.
O=C(CN1C(=O)NC2(CCCCCCC2)C1=O)N1CCN(C(=O)c2ccco2)CC1	199.2*[activator]	125.0	38	119.8	8	118.1	119.8*	-1.5	100.6	90.7	98.7	94.0	100.4
CC(C)C(=O)N(Cc1ccccc1)c1ccccn1	243.9*[activator]	113.4	38	250.6*[activator]	116*	207.8*[activator]	.	-1.5	101.8	98.4	99.7	100.2	99.6
Cc1ccc(C(CCN(Cc2ccccc2)C(=O)c2ccco2)c2ccco2)cc1 (stereo not drawn)	103.5	101.4	6	96.3	11	95.8	.	.	.	.	.	.	.
CCC(=O)NC(=S)Nc1ccc(NC(=O)c2ccc(Br)o2)cc1	97.1	98.5	17	99.5	10	103.3	.	.	.	.	.	.	.
COC1CCN(C(=O)CC2C(=O)NCCN2CC(C)(C)C)CC1 (stereo not drawn)	5.7*	17.3*	13	10.0*	0	2.1*	.	3.0	105.5	98.5	107.4	98.7	110.2
O=c1cc(CN2CCC3(CC2)OCCO3)c2c(ccc3ccccc32)o1	98.2	102.5	8	99.4	10	102.7	.	.	.	.	.	.	.
COc1ccc(-n2cc(CNCC3CC(=O)N(C4CC4)C3)c(-c3ccccc3Cl)n2)cc1 (stereo not drawn)	105.6	107.2	13	101.8	12	98.2	.	.	.	.	.	.	.
O=C(c1ccco1)N1CCN(S(=O)(=O)c2ccc(Cl)s2)CC1	.	.	17	.	.	.	.	0.6	97.7	97.7	97.5	94.7	93.8
O=C(Nc1ccc(C2=NCCN2)cc1)c1ccc(C(=O)Nc2ccc(C3=NCCN3)cc2)c(Cl)c1	119.4	142.8*[activator]	.	198.5*[activator]	9	?	.	-0.5	105.7	104.8	98.3	105.5	135.3
CCN(c1ccc(NC(=O)COC(=O)CCc2cc(OC)c(OC)c(OC)c2)cc1)C(C)C	142.2	107.9	16	96.0	5	99.7	.	.	.	.	.	.	.
Cc1ccc(-n2c(CCc3nc4ccccc4[nH]3)n[nH]c2=S)cc1	108.7	101.4	12	103.4	10	102.7	.	.	.	.	.	.	.
Cc1ccc(N(C(=O)Nc2ccccc2)C2=NCCC2)cc1	54.0	72.2	.	44.2*	1	?	.	-1.0	97.9	46.8*	80.3	57.4*	83.6
Cn1c(CO)cnc1-c1ccccc1	150.3	132.4	.	151.4*[activator]	6	?	.	-0.5	99.6	99.1	97.2	102.4	98.7
CN=C1c2cc3c(Br)c(OC)ccc3n2CCN1C	153.4	97.5	8	151.5*[activator]	16	127.5	.	-0.8	103.8	95.0	105.4	99.4	96.0
Cc1cccc(C(C(N)=O)c2ncc(C(F)(F)F)cc2Cl)c1 (stereo not drawn)	99.7	100.2	15	101.2	6	103.7	.	.	.	.	.	.	.
O=c1cc(-c2ccccc2Cl)oc2ccc([N+](=O)[O-])c(O)c12	102.8	100.6	19	96.2	11	96.5	.	.	.	.	.	.	.
COc1ccc(-c2[nH]ncc2CN(C)CCN2CCOCC2)cc1F	-4.7*	6.9*	15	-6.3*	-2	-15.3*	.	-1.7	91.3	80.8	86.7	87.4	84.0
CN(C)C(=O)C[n+]1cccc(/C=N/O)c1	251.2*[activator]	141.8*[activator]	9	114.0	13	109.6	114.0*	-0.5	100.0	97.4	101.4	99.6	108.1
CC1=CN2CC(O)CN=C2C=C1 (stereo not drawn)	.	.	39	.	.	.	.	2.2	100.0	95.3	98.3	98.8	108.4
CCOC(=O)c1c(C)[nH]c(C(=O)COC(=O)C2CC(=O)N(Cc3ccccc3)C2)c1C (stereo not drawn)	510.9	163.2*[activator]	239*	166.2*[activator]	97*	218.2*[activator]	.	0.4	98.7	95.0	91.6	94.9	93.3
CCc1ccc(NC(=O)c2c(Cl)nc(C)c(Cl)c2C)cc1	103.6	103.6	13	102.1	10	97.6	.	.	.	.	.	.	.
O=c1c2ccccc2nc(/C=C/c2ccc(O)cc2)n1CCc1ccccc1	100.8	101.3	17	98.8	17	98.9	.	.	.	.	.	.	.
NC(=O)c1ccc(C23CC4CC(CC(C4)C2)C3)o1	202.2*[activator]	118.3	6	100.6	13	95.5	100.6*	-0.7	109.8	99.7	108.4	98.7	90.1
COc1ccc(OC)c(NC(=O)Nc2nnc(N3CCC(C)CC3)s2)c1	40.2	58.4*	13	40.1*	3	42.7*	.	-0.1	109.4	108.2	117.6	105.7	107.9
Cc1ccc(NC(=O)CSCC#N)cc1	93.3	93.4	5	89.9	8	91.3	.	.	.	.	.	.	.
